# Assay results from PubChem BioAssay (NCATS).
# Records with an inconclusive call do not appear. Where a structure was tested more than once in an assay, its records may differ in their call. The source made the active and inactive calls. Unless noted, calls come from the whole dose curve.
# What was measured:
# [1] = Confirmatory qHTS to identify inhibitors of SARS-CoV-2 cell entry (AID 1645844); note: nearly all actives have a fitted effect of over 45% in size; note: potency is the fitted concentration of half-maximal effect
# In short: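 HEK293-ACE2 cells were pretreated 1 h with compound, then infected with MLV-based pseudoparticles bearing C-terminally truncated Wuhan-Hu-1 spike for 48 h at 37C; luciferase luminescence normalized to spike PP and bald PP wells.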
# [2] = Cytotoxicity counterscreen for inhibitors of SARS-CoV-2 cell entry (AID 1645845); note: nearly all actives have a fitted effect of over 50% in size
# In short: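 HEK293-ACE2 cells (Expi293F stably expressing human ACE2) seeded overnight, then compound for 1 h plus 48 h at 37C. Viability as ATP content by luminescence; normalized to wells with cells and media-only wells.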
# [3] = Primary qHTS to identify inhibitors of SARS-CoV-2 cell entry (AID 1645846); conditions: activity change, negative = inhibition: at 57.1 µM (top of the series) unless noted; note: nearly all actives have a fitted effect of over 45% in size; note: potency is the fitted concentration of half-maximal effect
# In short: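 Luminescence readout (Bright-Glo luciferase) 48 h after pseudoparticle addition. HEK293-ACE2 cells, 1500/well; compound pre-incubation 1 h; Normalized to spike PP and bald PP.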
# [4] = VSVG counterscreen qHTS to identify inhibitors of SARS-CoV-2 cell entry (AID 1645847); note: nearly all actives have a fitted effect of over 65% in size; note: potency is the fitted concentration of half-maximal effect; for activity change, negative = inhibition: % is set by controls: 0 for no effect and ±100 for the full control effect
# In short: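 HEK293-ACE2 cells (Expi293F stably expressing human ACE2) were pretreated with compound for 1 h at 37 °C, then infected with MLV-based VSV-G pseudotyped particles for 48 h. Luciferase luminescence was normalized to VSV-G PP and bald PP wells.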
# [5] = target: Cytochrome P450 2D6 (Homo sapiens) (UniProt P10635); experiment: Cytochrome P450 family 2 subfamily D member 6 (CYP2D6) small molecule antagonists: luciferase biochemical (cell-free) qHTS assay (AID 1645840; active = well fitted curve in the direction sought with a large enough effect in the repeat runs; an effect the other way counts as inactive or inconclusive; note: nearly all actives have a fitted effect of over 55% in size; note: potency is the fitted concentration of half-maximal effect; for activity change, negative = inhibition: % is set by controls: 0 for no effect and ±100 for the full control effect)
# Cytochrome P450 2D6 (Homo sapiens), sequence (P10635 whole entry, looked up): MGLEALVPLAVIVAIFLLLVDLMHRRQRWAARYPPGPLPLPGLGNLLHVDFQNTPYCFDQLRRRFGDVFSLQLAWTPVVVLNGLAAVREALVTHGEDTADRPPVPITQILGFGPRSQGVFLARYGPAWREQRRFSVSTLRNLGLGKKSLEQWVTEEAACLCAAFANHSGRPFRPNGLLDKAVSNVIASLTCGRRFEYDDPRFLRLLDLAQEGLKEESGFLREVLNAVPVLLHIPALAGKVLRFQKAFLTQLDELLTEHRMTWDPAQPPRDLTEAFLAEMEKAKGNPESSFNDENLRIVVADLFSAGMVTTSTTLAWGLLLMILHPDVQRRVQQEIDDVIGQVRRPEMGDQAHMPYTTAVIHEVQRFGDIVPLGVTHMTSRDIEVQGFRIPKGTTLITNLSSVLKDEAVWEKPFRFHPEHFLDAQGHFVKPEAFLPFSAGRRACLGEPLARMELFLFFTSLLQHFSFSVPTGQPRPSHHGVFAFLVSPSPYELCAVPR
# In short: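 P450-Glo luminescent screen: recombinant CYP2D6 enzyme–proluciferin substrate mix preincubated with compound 10 min at room temperature, then NADPH regeneration added for 1 h at room temperature. Detection reagent added for 20 min; luciferin light read as relative luminescence units.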
# [6] = target: Cytochrome P450 2C9 (Homo sapiens) (UniProt P11712); experiment: Cytochrome P450 family 2 subfamily C member 9 (CYP2C9) small molecule antagonists: luciferase biochemical (cell-free) qHTS assay (AID 1645842; active = well fitted curve in the direction sought with a large enough effect in the repeat runs; an effect the other way counts as inactive or inconclusive; note: nearly all actives have a fitted effect of over 55% in size; note: potency is the fitted concentration of half-maximal effect; for activity change, negative = inhibition: % is set by controls: 0 for no effect and ±100 for the full control effect)
# Cytochrome P450 2C9 (Homo sapiens), sequence (P11712 whole entry, looked up): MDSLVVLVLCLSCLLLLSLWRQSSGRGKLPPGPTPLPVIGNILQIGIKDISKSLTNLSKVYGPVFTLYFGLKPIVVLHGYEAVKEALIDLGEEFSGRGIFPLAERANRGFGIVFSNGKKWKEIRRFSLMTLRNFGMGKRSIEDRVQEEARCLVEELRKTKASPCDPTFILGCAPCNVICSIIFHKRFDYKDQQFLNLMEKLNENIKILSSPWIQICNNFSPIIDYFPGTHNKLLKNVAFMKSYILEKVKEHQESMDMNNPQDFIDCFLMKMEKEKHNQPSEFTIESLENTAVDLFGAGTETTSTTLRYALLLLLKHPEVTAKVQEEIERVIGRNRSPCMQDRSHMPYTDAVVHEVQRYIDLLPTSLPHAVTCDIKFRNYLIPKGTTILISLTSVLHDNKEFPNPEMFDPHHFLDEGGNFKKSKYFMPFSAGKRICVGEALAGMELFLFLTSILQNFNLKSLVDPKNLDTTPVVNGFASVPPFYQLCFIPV
# In short: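 Luminescence, after 20 min with luciferin detection reagent, reflected CYP2C9 turnover during a 1 h NADPH-driven reaction at 37C. Enzyme-substrate mix contained 0.4% bovine serum albumin and was preincubated with compound 10 min at room temperature.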
# [7] = Primary qHTS for inhibitors of nuclear receptor binding SET domain protein 2 (NSD2) in an isogenic RCH-ACV NSD2 p.E1099K mutant (9B) (AID 1645876; active = well fitted curve in the direction sought with a large enough effect; an effect the other way counts as inactive or inconclusive; note: nearly all actives have a fitted effect of over 70% in size)
# [8] = Primary qHTS for inhibitors of nuclear receptor binding SET domain protein 2 (NSD2) in an RCH-ACV wild type WT cells (2C) (AID 1645877; active = well fitted curve in the direction sought with a large enough effect; an effect the other way counts as inactive or inconclusive; note: % is set by controls: 0 for no effect and ±100 for the full control effect; nearly all actives have a fitted effect of over 70% in size)
# [9] = A High-Content qHTS Against Drug Library for the Identification of Small Molecules that Inhibit DYT1 Early Onset Primary Dystonia-Associated Cell Pathology (AID 1645839)
# In short: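 Flp-In T-REx 293 cells with tetracycline-inducible EGFP-delE hTOR1A (WT EGFP-hTOR1A as reference), 800 cells/well; compound added with tetracycline, 48 h at 37 C. Fixed, permeabilized cells imaged; %pathology (punctate TorsinA) primary, cell count counterscreen.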
compound,measurement,setting,value
CCCCC(CC)COC(=O)C(C#N)=C(c1ccccc1)c1ccccc1 (configuration not stated),Potency,[1],27.1 µM (active)
same,Potency,[2],inactive
same,"activity change, negative = inhibition",[3],-96.1%
same,Potency,[4],21.5 µM (active)
CCCOc1ccc2nc(NC(=O)OC)[nH]c2c1,Potency,[1],0.764 µM (active)
same,Potency,[2],inactive
same,Potency,[4],0.607 µM (active)
CCCCCOc1ccccc1/C(=C\SC)n1ccnc1,Potency,[1],24.1 µM (active)
CN(C)CCOC(c1ccccc1)c1ccc(Br)cc1 (configuration not stated),Potency,[1],2.41 µM (active)
same,"activity change, negative = inhibition",[3],-67.2%
same,Potency,[4],2.71 µM (active)
COC(=O)[C@H]1[C@H]2C[C@@H]3c4[nH]c5cc(OC)ccc5c4CCN3C[C@H]2C[C@@H](OC(=O)/C=C/c2ccc(O)c(OC)c2)[C@@H]1OC,Potency,[1],30.4 µM (active)
same,Potency,[2],inactive
same,Potency,[3],12.6 µM (active)
same,Potency,[4],19.2 µM (active)
CCN(CCCc1ccccc1)CCCc1ccccc1,Potency,[2],inactive
O[C@@H](COc1cccc2ncccc12)CN1CCN(C2c3ccccc3[C@@H]3[C@H](c4ccccc42)C3(F)F)CC1 (some centres not stated),Potency,[1],19.2 µM (active)
same,Potency,[3],28.2 µM (active)
same,Potency,[4],0.171 µM (active)
CN1C(=O)[C@@H](NC(=O)c2cc3ccccc3[nH]2)N=C(c2ccccc2)c2ccccc21,Potency,[5],inactive
same,Potency,[6],2.75 µM (active)
same,Potency,[7],inactive
same,Potency,[8],inactive
Oc1ccc(Cl)cc1Cc1cc(Cl)ccc1O,Potency,[1],0.0152 µM (active)
same,Potency,[4],3.83 µM (active)
CCCCCCCCCCCCOS(=O)(=O)O,Potency,[5],inactive
same,Potency,[6],inactive
same,Potency,[2],inactive
same,"activity change, negative = inhibition",[3],-9.15%
Cc1ccc(N=CN(C)C=Nc2ccc(C)cc2C)c(C)c1,outcome,[9],inactive
same,Potency,[6],inactive
same,Potency,[2],inactive
same,"activity change, negative = inhibition",[3],-12.8%
same,Potency,[7],inactive
same,Potency,[8],inactive
O=C1NC2CCCCN2C12CCN(CCCN1c3ccccc3CCc3ccc(Cl)cc31)CC2 (configuration not stated),Potency,[1],15.2 µM (active)
same,Potency,[2],inactive
same,Potency,[4],21.5 µM (active)
O=C(Nc1ccccc1)OCC(CN1CCCCC1)OC(=O)Nc1ccccc1 (configuration not stated),Potency,[1],inactive
same,Potency,[4],inactive
CC(C)(C)c1ccc(C(=O)CCCN2CCC(OC(c3ccccc3)c3ccccc3)CC2)cc1,Potency,[2],inactive
CN(C)CCN1C(=O)c2ccccc2N(C)c2ccccc21,Potency,[2],inactive
CCOC(=O)C1=C(C)NC(C)=C(C(=O)OCC)C1c1ccccc1/C=C/C(=O)OC(C)(C)C,Potency,[1],0.961 µM (active)
same,Potency,[2],inactive
same,Potency,[3],25.1 µM (active)
same,Potency,[4],1.21 µM (active)
CCCCCC(=O)O[C@]1(C(C)=O)CC[C@H]2[C@@H]3CCC4=CC(=O)CC[C@]4(C)[C@H]3CC[C@@]21C,Potency,[1],24.1 µM (active)
same,Potency,[4],24.1 µM (active)
CN(C(=O)c1c(O)c2ccccc2n(C)c1=O)c1ccccc1,Potency,[1],inactive
same,Potency,[2],inactive
same,"activity change, negative = inhibition",[3],-55.9%
same,Potency,[4],inactive
CCCCCCOC(=O)NC(=N)c1ccc(NCc2nc3cc(C(=O)N(CCC(=O)OCC)c4ccccn4)ccc3n2C)cc1,Potency,[1],10.8 µM (active)
same,Potency,[2],inactive
same,Potency,[3],22.4 µM (active)
same,"activity change, negative = inhibition",[3],-62%
same,Potency,[4],4.82 µM (active)
O=C(CCCN1CCC(n2c(=O)[nH]c3ccccc32)CC1)c1ccc(F)cc1,Potency,[5],6.92 µM (active)
same,Potency,[6],inactive
same,Potency,[2],inactive
same,Potency,[3],inactive
CCN(CC)CCOc1ccc(/C(=C(\Cl)c2ccccc2)c2ccccc2)cc1,Potency,[1],21.5 µM (active)
same,Potency,[2],inactive
same,"activity change, negative = inhibition",[3],4.38%
same,Potency,[4],8.57 µM (active)
CC(=O)c1ccc2c(c1)N(CCCN1CCC(CCO)CC1)c1ccccc1S2,Potency,[1],22.4 µM (active)
same,Potency,[4],7.08 µM (active)
Clc1ccccc1C(c1ccccc1)(c1ccccc1)n1ccnc1,Potency,[1],24.1 µM (active)
same,Potency,[4],19.2 µM (active)
CCC1(c2cccc(O)c2)CCCCN(C)C1 (configuration not stated),Potency,[5],13.8 µM (active)
same,Potency,[6],inactive
same,Potency,[3],inactive
same,Potency,[7],inactive
same,Potency,[8],inactive
O=C(CCCN1CCN(c2ccc(F)cc2)CC1)NC1c2ccccc2CSc2ccccc21 (configuration not stated),Potency,[1],1.92 µM (active)
same,Potency,[2],inactive
same,Potency,[4],1.71 µM (active)
